Screening results (PubChem BioAssay)
Sampled rows, rich in hits. Any-hit rate of the full collection: about 2.4%.
PfM18AAP inh – PfM18AAP enzyme inhibition; recombinant PfM18AAP, H-Glu-NHMec fluorogenic cleavage; inhibition, % at 7.35 µM; hit rate 1.2% among 290,000;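 active means inhibition above the campaign mean inhibition over all tested compounds plus 3 SD, cut at about 28% in these data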;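 further: 0% = plate median of test compound wells and 100% = 2 mM ZnCl2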
APOBEC3A inh – human APOBEC3A DNA deaminase inhibition; inhibition, % at 20 µM; recombinant A3A, FAM/TAMRA ssDNA deamination fluorescence; hit rate 0.41% among 330,000;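 active means at least 40% inhibition at 20 µM here, with at most 30% in a related deaminase screen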;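 further: plate controls were A3A with DMSO for no effect and wells lacking A3A enzyme for full effect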
Target sequence (P31941 whole entry, looked up): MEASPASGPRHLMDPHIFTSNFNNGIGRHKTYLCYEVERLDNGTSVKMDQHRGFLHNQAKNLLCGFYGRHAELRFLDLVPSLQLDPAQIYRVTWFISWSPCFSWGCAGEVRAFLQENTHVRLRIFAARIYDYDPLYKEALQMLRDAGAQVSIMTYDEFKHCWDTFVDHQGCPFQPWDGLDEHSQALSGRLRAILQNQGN
PfG6PD inh – PfG6PD (Plasmodium falciparum) enzyme inhibition | PfGluPho enzyme, NADPH resazurin-diaphorase fluorescence | inhibition, % at 20 µM | hit rate 0.78% among 350,000;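 active means inhibition reaching at least a set limit at 20 µM in the primary screen, cut at about 59% in these data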;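 further: 0% = DMSO wells with substrate and 100% = DMSO wells lacking glucose-6-phosphate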
Yeast superoxide – lowers age-related superoxide in aged yeast cells; S. cerevisiae aged cells, superoxide DHE fluorescence; hits give low values; superoxide response (% of plate mean), % at 10 µM; hit rate 0.18% among 330,000; AID 2690;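 active means superoxide response under a set limit, about three screen SD below normal, cut at about 65% in these data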;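 further: yeast aged for seven days with compound at 30 °C before DHE staining; 100% = average MFI of all compound-treated wells on the plate with controls excluded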
A3G deaminase – blocks human APOBEC3G single-stranded DNA deamination | recombinant A3G, ssDNA deamination FAM/TAMRA fluorescence | inhibition, % at 20 µM | Q9HC16 | AID 493012 | hit rate 0.28% among 330,000;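 active means inhibition of at least 40% at 20 µM, with no more than 30% in the related APOBEC3A deaminase screen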;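 further: plate controls were DMSO wells with A3G for no effect and wells lacking A3G enzyme for full effect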
A3A conf – APOBEC3A (human) deaminase inhibition, confirmed | recombinant A3A, ssDNA deaminase UDG fluorescence assay | AID 493151 | shares compounds with APOBEC3A inh | inhibition, % at 20 µM | hit rate 63% among 1,400;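 active means inhibition reaching a set limit, 80% of the first screen's cutoff, at 20 µM in any replicate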;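 further: plate controls were DMSO wells with A3A for no effect and wells lacking A3A enzyme for full effect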
UDG ctr A3A – inhibits UDG, flagging false APOBEC3A inhibitors; shares compounds with APOBEC3A inh; UDG counterscreen, FAM/TAMRA uracil oligo fluorescence; inhibition, % at 20 µM; 1,000 tested, under 10 active; call rule not given here
Starred values were filed as active, the others as inactive; x = no result given.

SMILES | PfM18AAP inh | APOBEC3A inh | PfG6PD inh | Yeast superoxide | A3G deaminase | A3A conf | UDG ctr A3A
Cc1cc(-c2ccc(S(=O)(=O)N(C)Cc3ccccc3)cc2)on1 | -5.0 | 2.3 | -10.9 | 97.8 | 10.5 | x | x
CC(OC(=O)CCCN=C1NS(=O)(=O)c2ccccc21)C(=O)NC1CCCCC1C (stereo unspecified) | 1.7 | 50.8* | 0.7 | 105.4 | 12.4 | 1.5 | x
O=C(COc1ccccc1-c1ccccc1)N/N=C/c1cccc2ccccc12 | 6.6 | 4.5 | 10.8 | 76.9 | 2.2 | x | x
CC[N+]1(CC(O)COC2CC(C)CC(C)(C)C2)CCOCC1 (stereo unspecified) | -6.6 | 43.2* | 7.4 | 119.0 | 23.7 | 75.0* | -4.0
O=C(NN1CCOCC1)c1ccc(Cl)c([N+](=O)[O-])c1 | -3.4 | -3.4 | 5.3 | 98.5 | -5.6 | x | x
CCOc1ccc(S(=O)(=O)Nc2ccccc2C(=O)N2CCOCC2)cc1 | 4.0 | 0.0 | -15.3 | 102.2 | -5.2 | x | x
CN[C@H]1C[C@H]2c3cc(-c4ccccc4)ccc3CCN2C(=O)[C@H]1[C@H](C)O | x | x | 0.9 | x | x | x | x
O=C(COC(=O)c1cc(=O)[nH]c2ccccc12)NCCc1ccccc1 | x | 2.1 | 0.6 | 90.6 | -5.7 | x | x
O=C(c1cc2ncc(Br)cn2n1)N1CCN(C(=O)c2ccco2)CC1 | -2.3 | 41.5* | 11.5 | 97.7 | -0.2 | 33.8* | -2.0
CCn1c(SCC(=O)N2CCc3ccccc32)nnc1-c1ccncc1 | 2.0 | 49.5* | 27.7 | 90.5 | 19.9 | 26.9 | x
COC1OC2COC(c3ccccc3)OC2C2OC12 (stereo unspecified) | x | x | 6.8 | x | x | x | x
CC1=CC(C)C(C[N+]2(C)CCCCC2)C(C)C1 (stereo unspecified) | -3.8 | 57.7* | -1.7 | 90.7 | 13.3 | 56.0* | -3.2
O=C(N/N=C/c1ccncc1)c1cc2ccccc2cc1O | 20.2 | -0.2 | 28.0 | 96.5 | -6.4 | x | x
CCc1nnc(SCC(=O)N2CCc3ccccc32)n1CC | -2.2 | -0.6 | 2.6 | 90.2 | -8.0 | x | x
COCc1c(C(=O)N2CCN(Cc3nc4ccccc4s3)CC2)oc2ccccc12 | x | 63.2* | 8.0 | 110.8 | 19.9 | 71.5* | -1.8
C=CC[C@@H](CC(=O)N[C@H](CO)Cc1ccccc1)C(=O)N[C@H](COC(=O)[C@@H](CC=C)Cc1ccc(F)cc1)Cc1ccccc1 | x | 2.1 | 12.3 | 98.5 | -7.1 | x | x
C=CCn1c(CNS(=O)(=O)c2ccc(Br)cc2)n[nH]c1=S | 18.1 | -6.0 | 23.4 | 101.1 | 19.4 | x | x
COc1ccc(NC(=O)CN(C)CC(=O)N(C)C2(C#N)CCC(C)CC2)cc1 (stereo unspecified) | x | 43.7* | -1.0 | 111.2 | 8.7 | 33.0* | 2.6
O=[N+]([O-])c1ccc(COc2ccc(CN3CCOCC3)cc2)cc1 | x | x | -4.1 | x | x | x | x
O=[N+]([O-])c1ccc(CN2CCN(c3ccccc3Cl)CC2)o1 | -10.3 | 53.7* | 10.5 | 94.4 | 2.6 | 0.4 | x
CCN1/C(=C/c2ccc3cc(C)ccc3[n+]2CC)Sc2cc(C)c(C)cc21 | 1.2 | 56.6* | 30.9 | x | 18.9 | 79.9* | x
CCN1CCN(c2ccc(S(=O)(=O)N3CCOCC3)cc2NC(=O)C(C)Oc2ccc(Cl)cc2)CC1 (stereo unspecified) | x | 56.3* | 2.6 | 83.3 | 11.3 | 43.8* | 2.5
CCCOc1cccc(C2C(C(=O)c3cc4ccccc4o3)=C(O)C(=O)N2c2cc(C)on2)c1 (stereo unspecified) | 18.8 | 57.4* | -26.0 | 99.9 | -4.5 | -12.6 | -0.9
Cc1nn(C)c(C)c1CNC(=O)Nc1cccc(Cl)c1 | -3.8 | 2.2 | 1.2 | 92.6 | -1.2 | x | x
CCOC(=O)c1cccc(NC(=O)c2cc3ccccc3o2)c1 | 0.2 | 1.8 | 19.2 | 114.6 | -1.7 | x | x
O=C(c1cccc(Br)c1)N1CCN(S(=O)(=O)N2CCCCC2)CC1 | -1.4 | 0.3 | -4.5 | 109.2 | -0.5 | x | x
O=C(N/N=C/C(Br)=C/c1ccccc1)c1cccs1 | -0.7 | 3.7 | 3.9 | 86.4 | -1.5 | x | x
NC(=O)c1c(NC(=O)CSc2nnc(-c3ccco3)n2-c2ccccc2)sc2c1CCC2 | 3.6 | 41.4* | 7.1 | 99.0 | 28.7 | 45.7* | -3.6
COc1cc2ccc3c(CCN(C)C)cc(OC)c(OC)c3c2cc1OC | 0.3 | 54.8* | 6.0 | 104.0 | 18.6 | 22.8 | x
